Eight compounds from PubChem BioAssay (NCATS) can be followed below.

The nature of assay [1]: Viability qHTS for spleen associated tyrosine kinase inhibitor (SYKi) naive MV4-11 cells (AID 1963823). Note: nearly all actives have a fitted effect of over 40% in size. In outline: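 Seeding of 500 SYKi-naive MV4-11 cells per well onto pre-dispensed compounds preceded a 72 hr incubation at 37 C. Luminescent CellTiter-Glo signal, read after 10 min at room temperature, reflected viable cells.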
Assay [2] in a line: Viability qHTS for spleen associated tyrosine kinase inhibitor (SYKi) drug resistant MV4-11 cells (AID 1963824). Note: nearly all actives have a fitted effect of over 35% in size. A digest of the protocol: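 SYK inhibitor-resistant MV4-11 AML cells, 500 per well, added to predispensed compounds and incubated 72 hr at 37 C, 5% CO2. Viability measured by CellTiter-Glo luminescence after 10 min at room temperature.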
For orientation: qHTS replaces the single test concentration by a dilution series.

The nature of assay [3]: Cellular viability qHTS for adrenocortical cancer (ACC) cell line SW-13 (AID 1963989).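 For activity (max response): cells grown in serum-free medium with ITS supplement; % is set by controls: 0 for no effect and ±100 for the full control effect.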 Note: nearly all actives have a fitted effect of over 65% in size. As to conditions: SW-13 ACC cells viability, CellTiter-Glo, 48 h; activity (max response): stronger effect = lower value. In outline:
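Luminescent ATP read-out (CellTiter-Glo, 20 min at room temperature) measured metabolically competent SW-13 cells after 48 h compound treatment. Final concentrations spanned up to 46 uM; bortezomib served as positive control.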

A short description of assay [4]: Quantitative highthroughput screen to assess conditional lethalithy of SEM cells grown in RPMI1640 with unreated serum (RPMI+s) (AID 1963883). Note: nearly all actives have a fitted effect of over 35% in size. In outline: (§1)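 Each medium arm—HPLM with 10% dialyzed FBS, or RPMI1640 with 5 mM glucose and 10% untreated or dialyzed FBS—was screened against an 11-point, 3-fold compound titration for 48 h at 37 °C, with CellTiter-Glo luminescence as endpoint.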

Assay [5] in a line: Quantitative highthroughput screen to assess conditional lethalithy of SEM cells grown in Human Plasma-Like Medium with dialyzed fetal bovine serum (HPLM+ds) (AID 1963882). Note: nearly all actives have a fitted effect of over 35% in size. A digest of the protocol:
as §1

A short description of assay [6]: Quantitative highthroughput screen to assess conditional lethalithy of SEM cells grown in RPMI1640 with dialyzed fetal bovine serum (RPMI+ds) (AID 1963884). Note: nearly all actives have a fitted effect of over 35% in size. A digest of the protocol:
as §1

Assay [7] in a line: Cellular viability qHTS for adrenocortical cancer (ACC) cell line NCI-H295R (AID 1963990). Note: nearly all actives have a fitted effect of over 60% in size. In outline: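 IC50 and maximal efficacy derive from four-parameter logistic modelling of titration curves, with reads scaled between DMSO-only wells (0%) and doxorubicin hydrochloride (100% inhibition). Compounds spanned up to 46 uM over 48 h.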

Molecules are shown by their SMILES. Values joined by “and” are separate entries in the source; they are usually repeats but may differ in a detail not shown here. Equal entries are not always repeated. Records with an inconclusive call do not appear. Values without a mark were called inactive. Active and inactive are the calls of the source. Calls come from the whole dose curve; as a rule, active = well fitted curve in the direction sought with a large enough effect; inconclusive = small, poorly fitted or top-dose-only effect, or another doubt; inactive = no such curve, though single readings can be large; an effect the other way counts as inactive or inconclusive.
Potency is the fitted concentration of half-maximal effect.

In the case of `CCNC1(C(N)=O)CCN(c2ncnc3c2nc(-c2ccccc2Cl)n3-c2ccc(Cl)cc2)CC1`, the results for the Potency in assay [1] and in assay [2] were 7.42 µM (active) and 16.6 µM (active), respectively. Besides, in assay [3], the activity (max response) was -4.01%.

Take `COc1cc2c(Oc3ccc4[nH]c(C)cc4c3F)ccnc2cc1OCC1(N)CC1`: the Potency is 4.17 µM (active) in assay [1], 4.17 µM (active) in assay [2] and 11.2 µM (active) in assay [3].

Regarding `CCN(CC)C(=O)N1CCN(C)CC1`, the Potency result in assay [1] and in assay [2] was “inactive” throughout. In addition, in assay [3], the activity (max response) is -0.284%.

With `CC(C)(C)CC(C)(C)c1ccc(OCCOCC[N+](C)(C)Cc2ccccc2)cc1`, the Potency is 2.37 µM (active) and 1.16 µM (active) in assay [1]; 2.37 µM (active) and 1.46 µM (active) in assay [2]; 5.17 µM (active) in assay [3].

In the case of `Cn1c(=O)c(F)c(Nc2ccc(I)cc2F)c2c(=O)n(C[C@@H](O)CO)cnc21`, the Potency in assay [1] is 0.0332 µM (active); in assay [2] it was 0.0235 µM (active); in assay [4], 6.62 µM (active).

On to `C=CC(=O)Nc1cccc(Sc2nc(Nc3ccc(N4CCN(C)CC4)cc3)ncc2Cl)c1`, for which the Potency in assay [1] is 580 nM (active) and 590 nM (active); in assay [2], 580 nM (active) and 742 nM (active); in assay [5], 23.5 µM (active); in assay [6], 16.6 µM (active); in assay [3], 2 µM (active); in assay [7] it was 3.16 µM (active).

Consider `CN(C)Cc1cccc(N=C(c2ccccc2)c2c(O)[nH]c3cc(C(=O)N(C)C)ccc23)c1`, for which the Potency in assay [1] is 2.95 µM (active); in assay [2] it was 7.42 µM (active); in assay [5], 16.6 µM (active); in assay [4], 7.43 µM (active); in assay [6] it was 10.5 µM (active). Also, in assay [7], the Potency result is “inactive”.

Take `CN(C)CCOc1ccc(/C(=C(/CCCl)c2ccccc2)c2ccccc2)cc1`: the Potency in assay [1] is 14.8 µM (active); in assay [2], 13.2 µM (active). Also, the activity (max response) in assay [3] is -6.2%.
